Outcome and AC50 data for 4 compounds are collected here from PubChem BioAssay (EPA / NIEHS).

Assay [1] in a line: ATG_M_06_XSP2: Attagene TRANS-FACTORIAL Multi-Species (XSP2) HepG2 Assay for M06 Transcription Factor (Internal Marker) (AID 2283811).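 Note: internal background marker reporter mRNA measured by RT-PCR and capillary electrophoresis; hits are increases in signal above the DMSO baseline.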 The procedure, abridged: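 Cells of the human liver line HepG2 carried transfected reporter transcription units and were treated for 24 h. Induced reporter transcripts were detected by fluorescence after RT-PCR and capillary electrophoresis, with activity fitted in the gain direction against DMSO.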

Assay [2] has as its system turtle Estrogen Receptor (ERa), gene 101933533. The assay can be described thus: ATG_trERa_XSP2: Attagene TRANS-FACTORIAL Multi-Species (XSP2) HepG2 Assay for turtle Estrogen Receptor (ERa) (AID 2283812).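 Note: actives raise reporter signal above DMSO so AC50 reflects agonist activity.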 The procedure, abridged: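 Readout is reporter mRNA quantified by RT-PCR with capillary electrophoresis after 24 h compound exposure, increase relative to DMSO. Uses transiently transfected human HepG2 liver cells carrying a chimeric turtle ERa-Gal4 receptor driving GAL4-UAS reporters.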

Assay [3] deals with zebrafish Estrogen Receptor (ER1), esr1 (gene 259252) (UniProt P57717). The assay can be described thus: ATG_zfER1_XSP2: Attagene TRANS-FACTORIAL Multi-Species (XSP2) HepG2 Assay for zebrafish Estrogen Receptor (ER1) (AID 2283816). The procedure, abridged: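 After 24 h compound exposure, RNA from transfected HepG2 cells was reverse-transcribed and reporter transcripts resolved by capillary electrophoresis. The TRANS format reads exogenous zebrafish ER1-Gal4 chimera activity on GAL4-UAS elements; gain of signal against DMSO.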
Sequence of zebrafish Estrogen Receptor (ER1), esr1 (gene 259252) (P57717 whole entry, looked up, the tested form may be a part): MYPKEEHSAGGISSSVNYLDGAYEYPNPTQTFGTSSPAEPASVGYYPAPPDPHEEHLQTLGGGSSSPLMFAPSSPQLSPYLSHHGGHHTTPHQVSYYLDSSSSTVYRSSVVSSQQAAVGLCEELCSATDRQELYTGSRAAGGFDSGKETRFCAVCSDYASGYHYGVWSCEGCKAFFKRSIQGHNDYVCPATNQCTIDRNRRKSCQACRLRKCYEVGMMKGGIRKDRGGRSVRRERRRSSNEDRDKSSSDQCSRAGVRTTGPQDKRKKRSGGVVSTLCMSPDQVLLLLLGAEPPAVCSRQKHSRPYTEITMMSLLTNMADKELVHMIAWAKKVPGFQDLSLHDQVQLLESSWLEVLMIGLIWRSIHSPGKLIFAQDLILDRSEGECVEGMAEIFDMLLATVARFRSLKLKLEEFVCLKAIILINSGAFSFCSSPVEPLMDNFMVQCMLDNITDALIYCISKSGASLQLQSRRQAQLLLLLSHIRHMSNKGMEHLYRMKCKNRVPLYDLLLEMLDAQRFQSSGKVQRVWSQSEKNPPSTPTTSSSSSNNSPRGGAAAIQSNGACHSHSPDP

The target of assay [4] is chicken Estrogen Receptor (ERa), ESR1 (gene 396099) (UniProt P06212). The assay can be described thus: ATG_chERa_XSP2: Attagene TRANS-FACTORIAL Multi-Species (XSP2) HepG2 Assay for chicken Estrogen Receptor (ERa) (AID 2283817).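 Note: actives raise reporter signal above DMSO so AC50 reflects ER activation.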 The essentials: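 Exogenous chicken ERa-Gal4 chimera activity was assessed in transfected human liver HepG2 cells after 24 h of treatment. Induced reporter mRNA was quantified fluorescently by capillary electrophoresis, with DMSO as baseline.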
Sequence of chicken Estrogen Receptor (ERa), ESR1 (gene 396099) (P06212 whole entry, looked up, the tested form may be a part): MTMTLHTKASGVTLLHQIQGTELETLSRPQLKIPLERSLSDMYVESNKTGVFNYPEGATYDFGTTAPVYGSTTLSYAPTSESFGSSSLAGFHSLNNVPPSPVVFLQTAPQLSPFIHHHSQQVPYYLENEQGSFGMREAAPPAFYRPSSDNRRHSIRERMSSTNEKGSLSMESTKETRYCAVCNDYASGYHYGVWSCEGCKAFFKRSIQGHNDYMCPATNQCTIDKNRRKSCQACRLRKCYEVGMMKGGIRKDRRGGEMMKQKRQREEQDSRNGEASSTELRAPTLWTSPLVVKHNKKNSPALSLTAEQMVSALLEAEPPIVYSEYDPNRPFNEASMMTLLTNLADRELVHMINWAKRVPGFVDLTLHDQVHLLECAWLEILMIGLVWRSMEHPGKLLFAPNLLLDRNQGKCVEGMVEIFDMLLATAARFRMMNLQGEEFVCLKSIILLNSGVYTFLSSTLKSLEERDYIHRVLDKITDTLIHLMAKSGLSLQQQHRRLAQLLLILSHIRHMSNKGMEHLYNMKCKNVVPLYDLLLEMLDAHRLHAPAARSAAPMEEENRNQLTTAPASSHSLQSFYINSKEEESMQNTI

In assay [5] the test system is chicken Androgen Receptor (AR), gene 422165. The assay can be described thus: ATG_chAR_XSP2: Attagene TRANS-FACTORIAL Multi-Species (XSP2) HepG2 Assay for chicken Androgen Receptor (AR) (AID 2283819).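 Note: hits raise reporter mRNA above DMSO so potency is for activation.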 The essentials: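 Readout is reporter mRNA induction via RT-PCR/capillary electrophoresis after 24 h chemical exposure, positive direction relative to DMSO. Transiently transfected HepG2 express chimeric chicken AR–GAL4; AR stimulated by 3 nM 6-alpha-fluorotestosterone and 1.5 nM norgestrel.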

In assay [6] the test system is frog Estrogen Receptor (ER), gene 398734. The assay can be described thus: ATG_frER1_XSP2: Attagene TRANS-FACTORIAL Multi-Species (XSP2) HepG2 Assay for frog Estrogen Receptor (ER) (AID 2283821).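 Note: hits raise reporter mRNA above DMSO baseline so potency means agonist or activator.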 The essentials:
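Gain-of-signal mRNA reporter assay, HepG2 human liver cells, 24 h dosing; transcripts read by fluorescent RT-PCR fragment analysis, DMSO as negative control.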

In assay [7] the test system is zebrafish Estrogen Receptor (ER2b), gene 317733. The assay can be described thus: ATG_zfER2b_XSP2: Attagene TRANS-FACTORIAL Multi-Species (XSP2) HepG2 Assay for zebrafish Estrogen Receptor (ER2b) (AID 2283823).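 Note: fitted upward as reporter gain over DMSO so potency reflects activation.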 The procedure, abridged:
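Cells used were HepG2, transiently transfected with chimeric nuclear receptor-Gal4 reporter units. After 24 h of chemical treatment, reporter transcripts were amplified by RT-PCR, labelled and sized by capillary electrophoresis, with induction analysed relative to DMSO.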

The test system of assay [8] is zebrafish Androgen Receptor (AR), gene 100005148. Description: ATG_zfAR_XSP2: Attagene TRANS-FACTORIAL Multi-Species (XSP2) HepG2 Assay for zebrafish Androgen Receptor (AR) (AID 2283825).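 Note: hits raise reporter mRNA above DMSO so AC50 reflects agonist-type gain.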 The procedure, abridged:
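After 24 h compound exposure in medium with 3 nM 6-alpha-fluorotestosterone plus 1.5 nM norgestrel, HepG2 cells carrying zebrafish AR–GAL4 reporter constructs were assessed for reporter mRNA gain by RT-PCR and capillary electrophoresis.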

Assay [9] addresses Estrogen receptor (Homo sapiens) (UniProt P03372). The assay can be described thus: ATG_hERa_XSP2: Attagene TRANS-FACTORIAL Multi-Species (XSP2) HepG2 Assay for human Estrogen Receptor (ERa) (AID 2283827). The essentials: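 Trans-activation of exogenous human ERa-Gal4 chimera read in HepG2 as reporter transcript after 24 h exposure; medium included 3 nM 6-alpha-fluorotestosterone and 1.5 nM norgestrel. Quantified by RT-PCR with capillary electrophoresis, positive-direction fitting against DMSO.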

The subject of assay [10] is frog Estrogen Receptor (ER2), gene 100174814. The assay can be described thus: ATG_frER2_XSP2: Attagene TRANS-FACTORIAL Multi-Species (XSP2) HepG2 Assay for frog Estrogen Receptor (ER2) (AID 2283828). The essentials: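 Induction of reporter mRNA, baseline set by DMSO, is the endpoint. The panel was run in transfected HepG2 cells over 24 h, with 3 nM 6-alpha-fluorotestosterone and 1.5 nM norgestrel present to stimulate androgen receptor.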

Assay [11] has as its target Peroxisome proliferator-activated receptor gamma (Homo sapiens) (UniProt P37231). The assay can be described thus: ATG_hPPARg_XSP2: Attagene TRANS-FACTORIAL Multi-Species (XSP2) HepG2 Assay for human Peroxisome Proliferator-activated Receptor gamma (PPARg) (AID 2283829).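 Note: actives raise reporter mRNA above DMSO so AC50 reflects PPARg activation.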 The essentials: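 After transfecting HepG2 with GAL4-UAS reporter constructs, cells are dosed for 24 h; total RNA is reverse-transcribed, PCR-amplified, FAM-labeled, HpaI-digested and resolved by capillary electrophoresis. Activity is measured as mRNA induction relative to DMSO.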

The target in assay [12] is mouse Peroxisome Proliferator-activated Receptor gamma (PPARg), Pparg (gene 19016) (UniProt P37238). The assay can be described thus: ATG_mPPARg_XSP2: Attagene TRANS-FACTORIAL Multi-Species (XSP2) HepG2 Assay for mouse Peroxisome Proliferator-activated Receptor gamma (PPARg) (AID 2283830).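 Note: hits are gains in reporter mRNA above DMSO so AC50 marks activation.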 The essentials: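 Multiplexed TRANS reporter readout: after 24 h chemical exposure of transfected HepG2 cells (with 3 nM 6-alpha-fluorotestosterone, 1.5 nM norgestrel present), RNA reverse-transcribed, amplified, 6-FAM-labelled and resolved by capillary electrophoresis; mouse PPARg-Gal4 induction scored against DMSO.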
Sequence of mouse Peroxisome Proliferator-activated Receptor gamma (PPARg), Pparg (gene 19016) (P37238 whole entry, looked up, the tested form may be a part): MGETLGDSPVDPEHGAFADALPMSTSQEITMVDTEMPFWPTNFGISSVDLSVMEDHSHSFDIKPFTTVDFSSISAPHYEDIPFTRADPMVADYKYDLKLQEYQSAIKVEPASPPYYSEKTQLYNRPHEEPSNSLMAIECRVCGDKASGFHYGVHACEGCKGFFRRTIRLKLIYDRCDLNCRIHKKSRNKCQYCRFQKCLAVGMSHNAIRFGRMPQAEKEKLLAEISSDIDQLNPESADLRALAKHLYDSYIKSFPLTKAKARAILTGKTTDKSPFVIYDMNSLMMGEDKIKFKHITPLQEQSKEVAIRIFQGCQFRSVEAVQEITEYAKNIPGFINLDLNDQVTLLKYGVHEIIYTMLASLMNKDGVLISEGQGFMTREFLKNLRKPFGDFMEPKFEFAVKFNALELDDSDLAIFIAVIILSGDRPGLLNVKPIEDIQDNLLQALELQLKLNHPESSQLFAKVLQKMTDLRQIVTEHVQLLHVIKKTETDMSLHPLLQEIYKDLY

The target in assay [13] is Nuclear receptor subfamily 1 group I member 2 (Mus musculus) (UniProt O54915). Description: ATG_mPXR_XSP2: Attagene TRANS-FACTORIAL Multi-Species (XSP1) HepG2 Assay for mouse Pregnane X Receptor (PXR) (AID 2283831). The procedure, abridged: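 Reporter transcripts were quantified by RT-PCR, FAM primer extension, HpaI digestion and capillary electrophoresis after 24 h of chemical exposure in transiently transfected HepG2 cells carrying chimeric receptor-GAL4 constructs; DMSO served as baseline.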
Sequence of Nuclear receptor subfamily 1 group I member 2 (Mus musculus) (O54915 whole entry, looked up, the tested form may be a part): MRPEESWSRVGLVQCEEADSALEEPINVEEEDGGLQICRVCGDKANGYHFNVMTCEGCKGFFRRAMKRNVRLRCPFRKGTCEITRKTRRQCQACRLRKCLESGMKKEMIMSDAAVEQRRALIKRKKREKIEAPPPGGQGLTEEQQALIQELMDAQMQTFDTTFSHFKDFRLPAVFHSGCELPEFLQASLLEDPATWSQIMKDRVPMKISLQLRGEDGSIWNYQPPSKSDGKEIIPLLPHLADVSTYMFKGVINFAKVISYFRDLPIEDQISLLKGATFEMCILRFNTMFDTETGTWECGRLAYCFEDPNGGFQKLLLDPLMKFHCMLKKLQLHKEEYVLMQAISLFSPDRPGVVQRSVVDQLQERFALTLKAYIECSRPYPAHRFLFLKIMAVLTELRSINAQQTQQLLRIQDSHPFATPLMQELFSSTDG

The target of assay [14] is zebrafish Thyroid Hormone Receptor alpha (TRa), thraa (gene 30670) (UniProt Q98867). The assay can be described thus: ATG_zfTRa_XSP2: Attagene TRANS-FACTORIAL Multi-Species (XSP1) HepG2 Assay for zebrafish Thyroid Hormone Receptor alpha (TRa) (AID 2283832).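 Note: actives raise zebrafish TRa-Gal4 reporter transcript above DMSO baseline.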 The essentials: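 Chimeric zebrafish TRa-Gal4 activity read in transfected human HepG2 as GAL4-UAS reporter transcripts, 24 h post-dose, via RT-PCR with labeled primer extension and capillary electrophoresis. Medium also carries 3 nM 6-alpha-fluorotestosterone and 1.5 nM norgestrel; DMSO baseline.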
Sequence of zebrafish Thyroid Hormone Receptor alpha (TRa), thraa (gene 30670) (Q98867 whole entry, looked up, the tested form may be a part): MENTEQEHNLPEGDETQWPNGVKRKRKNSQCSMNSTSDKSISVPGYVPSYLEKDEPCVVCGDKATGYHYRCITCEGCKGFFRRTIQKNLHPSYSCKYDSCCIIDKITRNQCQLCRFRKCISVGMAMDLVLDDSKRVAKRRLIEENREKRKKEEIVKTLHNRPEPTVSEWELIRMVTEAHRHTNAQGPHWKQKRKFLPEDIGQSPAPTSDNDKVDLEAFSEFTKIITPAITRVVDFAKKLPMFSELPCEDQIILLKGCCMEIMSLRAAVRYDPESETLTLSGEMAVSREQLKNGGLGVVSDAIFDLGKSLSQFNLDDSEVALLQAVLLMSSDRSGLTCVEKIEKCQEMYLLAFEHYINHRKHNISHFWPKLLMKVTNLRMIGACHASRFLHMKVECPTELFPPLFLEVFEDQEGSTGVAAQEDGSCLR

For assay [15], the system named is zebrafish Peroxisome Proliferator-activated Receptor gamma (PPARg), gene 557037. Description: ATG_zfPPARg_XSP2: Attagene TRANS-FACTORIAL Multi-Species (XSP2) HepG2 Assay for zebrafish Peroxisome Proliferator-activated Receptor gamma (PPARg) (AID 2283833).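 Note: actives increase reporter signal over DMSO so AC50 reflects activation.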 The procedure, abridged: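 Multi-species TRANS format in HepG2, 24 h dosing; medium also contained 3 nM 6-alpha-fluorotestosterone and 1.5 nM norgestrel to stimulate androgen receptor. Zebrafish PPARg-GAL4 induced reporter mRNA was measured by RT-PCR/capillary electrophoresis.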

Assay [16] relates to zebrafish Estrogen Receptor (ER2a), gene 317734. The assay can be described thus: ATG_zfER2a_XSP2: Attagene TRANS-FACTORIAL Multi-Species (XSP2) HepG2 Assay for zebrafish Estrogen Receptor (ER2a) (AID 2283818).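 Note: hits raise reporter mRNA so AC50 reflects activation of zebrafish ER2a.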 The essentials:
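Multiplexed trans-reporter readout: RT-PCR then capillary electrophoresis of reporter transcripts after 24 h compound treatment. Human HepG2 carries transfected zebrafish ER2a-Gal4 chimera; 3 nM 6-alpha-fluorotestosterone plus 1.5 nM norgestrel present. Induction scored against DMSO.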

Assay [17] has as its target Nuclear receptor subfamily 1 group I member 2 (Mus musculus) (UniProt O54915). The assay can be described thus: ATG_mPXR_XSP1: Attagene TRANS-FACTORIAL Multi-Species (XSP1) HepG2 Assay for mouse Pregnane X Receptor (PXR) (AID 2283803). The essentials:
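Transiently transfected HepG2 cells expressing a receptor-Gal4 chimera drive a GAL4-UAS reporter; 3 nM 6-alpha-fluorotestosterone included. Reporter mRNA read 24 h post-dose by RT-PCR and capillary electrophoresis; gain of signal relative to DMSO.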

Assay [18] relates to turtle Thyroid Hormone Receptor, alpha (TRa), gene 101949057. Description: ATG_trTRa_XSP1: Attagene TRANS-FACTORIAL Multi-Species (XSP1) HepG2 Assay for turtle Thyroid Hormone Receptor, alpha (TRa) (AID 2283806). The procedure, abridged:
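After 24 h chemical exposure, reporter transcripts were measured by RT-PCR with fluorescent primer extension, HpaI digestion and capillary electrophoresis. Cells were transiently transfected HepG2 expressing exogenous NR-Gal4 chimeras; medium contained 3 nM 6-alpha-fluorotestosterone; fitted upward relative to DMSO.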

Assay [19] is described as follows: ATG_XTT_Cytotoxicity_XSP1: Cytotoxicity Assessment in the Attagene TRANS-FACTORIAL Multi-Species (XSP1) HepG2 Assay (AID 2283810). The essentials:
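XTT viability readout taken at 24 hours post-dosing in HepG2 liver cells co-treated with 3 nM 6-alpha-fluorotestosterone. Signal loss relative to DMSO controls reflects cytotoxicity.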

Assay [20] has as its target Estrogen receptor beta (Homo sapiens) (UniProt Q92731). The assay can be described thus: ATG_hERb_XSP2: Attagene TRANS-FACTORIAL Multi-Species (XSP2) HepG2 Assay for human Estrogen Receptor (ERb) (AID 2283813).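 Note: actives raise reporter mRNA above DMSO so AC50 reflects agonist induction.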 The procedure, abridged: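 Transient TRANS reporter system in HepG2: after 24 h of chemical, RNA is reverse-transcribed, reporter cDNA amplified, FAM-labelled and sized by capillary electrophoresis. Induction of the human ERb-Gal4 reporter is measured relative to DMSO.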

Where “and” joins values, the source holds several entries; their conditions need not be identical. Identical values can stand only once. Inconclusive results are not listed. A structure can be active in one record and inactive in another. Calls of active or inactive are those of the source. Rule for the calls: active = hit-call score of the fitted dose curve at least 0.9, where 1 is the maximum; inconclusive = response in the unintended direction; inactive = score below 0.9.

Sequence of Peroxisome proliferator-activated receptor gamma (Homo sapiens) (P37231 whole entry, looked up, the tested form may be a part): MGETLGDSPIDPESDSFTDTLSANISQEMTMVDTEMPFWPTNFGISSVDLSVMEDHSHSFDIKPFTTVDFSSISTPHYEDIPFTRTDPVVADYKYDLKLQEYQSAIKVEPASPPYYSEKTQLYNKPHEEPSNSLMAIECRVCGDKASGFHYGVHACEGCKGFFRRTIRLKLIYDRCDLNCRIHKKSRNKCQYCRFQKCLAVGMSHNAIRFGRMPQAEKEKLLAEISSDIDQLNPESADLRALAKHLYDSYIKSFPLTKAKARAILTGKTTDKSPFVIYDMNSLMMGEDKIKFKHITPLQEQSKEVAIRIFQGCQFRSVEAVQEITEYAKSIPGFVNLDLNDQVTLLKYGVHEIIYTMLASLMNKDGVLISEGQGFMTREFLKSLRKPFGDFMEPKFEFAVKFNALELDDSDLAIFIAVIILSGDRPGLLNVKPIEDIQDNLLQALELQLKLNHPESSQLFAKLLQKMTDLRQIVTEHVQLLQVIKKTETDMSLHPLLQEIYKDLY
Sequence of Estrogen receptor (Homo sapiens) (P03372 whole entry, looked up, the tested form may be a part): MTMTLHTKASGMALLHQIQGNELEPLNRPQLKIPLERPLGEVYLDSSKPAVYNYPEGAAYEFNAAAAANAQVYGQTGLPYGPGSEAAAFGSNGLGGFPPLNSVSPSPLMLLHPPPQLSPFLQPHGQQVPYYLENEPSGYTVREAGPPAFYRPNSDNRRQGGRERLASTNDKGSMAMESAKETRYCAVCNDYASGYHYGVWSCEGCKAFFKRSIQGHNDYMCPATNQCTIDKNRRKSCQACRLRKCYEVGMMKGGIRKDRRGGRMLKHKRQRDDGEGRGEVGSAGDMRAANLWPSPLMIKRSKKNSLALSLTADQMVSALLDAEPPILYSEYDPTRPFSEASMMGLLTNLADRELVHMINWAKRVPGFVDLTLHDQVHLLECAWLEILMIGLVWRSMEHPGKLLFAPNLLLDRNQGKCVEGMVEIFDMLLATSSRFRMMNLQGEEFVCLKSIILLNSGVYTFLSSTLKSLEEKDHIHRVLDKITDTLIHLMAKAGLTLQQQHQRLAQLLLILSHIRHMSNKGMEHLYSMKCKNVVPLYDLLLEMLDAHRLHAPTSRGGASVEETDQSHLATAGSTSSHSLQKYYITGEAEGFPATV
Sequence of Estrogen receptor beta (Homo sapiens) (Q92731 whole entry, looked up, the tested form may be a part): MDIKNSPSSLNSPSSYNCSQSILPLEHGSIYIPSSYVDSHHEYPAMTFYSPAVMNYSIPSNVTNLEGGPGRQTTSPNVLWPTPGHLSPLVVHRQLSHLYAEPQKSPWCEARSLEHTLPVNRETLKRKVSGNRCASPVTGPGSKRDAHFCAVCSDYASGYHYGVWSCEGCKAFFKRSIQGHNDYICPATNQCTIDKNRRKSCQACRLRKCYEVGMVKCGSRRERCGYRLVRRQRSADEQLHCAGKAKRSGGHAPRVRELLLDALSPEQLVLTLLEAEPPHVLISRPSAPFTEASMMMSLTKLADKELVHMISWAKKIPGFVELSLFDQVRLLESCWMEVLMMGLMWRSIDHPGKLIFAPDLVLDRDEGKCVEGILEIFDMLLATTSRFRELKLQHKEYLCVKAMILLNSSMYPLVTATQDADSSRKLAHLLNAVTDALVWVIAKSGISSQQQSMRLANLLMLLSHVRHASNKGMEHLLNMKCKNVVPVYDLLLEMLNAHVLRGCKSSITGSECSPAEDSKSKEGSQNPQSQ

Usually AC50 stands for the midpoint of the concentration-response curve, whichever way the signal moves. For the compound `O=C(OCCOCCOCCOC(=O)c1ccccc1)c1ccccc1`, the compound was called inactive in assay [1], in assay [2], in assay [3], in assay [4], in assay [5] and in [6]. The call in assay [7], in assay [8], in assay [9], in assay [10], in assay [11] and in assay [12] was inactive. Also, the compound was classed as inactive in [14] and in assay [15]. Moreover, the AC50 was 153 µM (active) in assay [7]; 26.7 µM (active) in [9]; 46.3 µM (active) in assay [11]; 58.5 µM (active) in [12]; 22.8 µM (active) in [13].
Consider `C#C[C@]1(O)CC[C@H]2[C@@H]3CCc4cc(OC)ccc4[C@H]3CC[C@@]21C`, for which the compound was classed as inactive in assay [1], in [11], in assay [13] and in assay [14]. Moreover, the AC50 in [2] is 0.21 nM (active) and 0.082 nM (active); in assay [3], 10.2 nM (active) and 3.1 nM (active); in assay [4], 0.189 nM (active) and 0.519 nM (active); in assay [16], 0.272 nM (active) and 0.0819 nM (active); in [6], 0.598 nM (active) and 0.0823 nM (active); in [7], 1.1 nM (active) and 0.373 nM (active). For the same compound, the AC50 in assay [9] is 0.111 nM (active) and 0.0826 nM (active); in assay [10], 3.94 nM (active) and 1.23 nM (active).
As for `c1ccc(B(c2ccccc2)c2ccccc2)cc1`, the compound was called inactive in assay [1], in [5] and in assay [14]. The AC50 in [2] was 4.9 µM (active) and 7.88 µM (active); in assay [3], 59.7 µM (active) and 22 µM (active); in assay [4] it was 5.78 µM (active) and 3.86 µM (active); in [16], 7.9 µM (active) and 9.53 µM (active); in [6], 7.06 µM (active) and 7.56 µM (active); in assay [7], 18.1 µM (active) and 10.8 µM (active). In addition, the concentration at half-maximal activity (AC50) in [9] was 7.53 µM (active) and 3.43 µM (active); in assay [10], 6.89 µM (active) and 5.72 µM (active); in assay [11], 60.6 µM (active) and 40.8 µM (active); in assay [12], 65.6 µM (active) and 45.9 µM (active); in [13], 1.27 µM (active) and 4.39 µM (active); in assay [15] it was 100 µM (active).
`C(=C(c1ccccc1)c1ccccc1)c1ccccc1`: the compound was called inactive in assay [17], in [18], in [19], in assay [1], in assay [20] and in [3]. The outcome in assay [6], in [11], in [12], in assay [13] and in assay [15] was inactive. Also, the AC50 in assay [2] was 39.9 nM (active); in assay [4], 29.1 nM (active); in assay [7], 0.165 µM (active); in [9], 0.0461 µM (active); in assay [10], 25.3 nM (active).
